Screening data as filed in PubChem BioAssay.
BAZ2B block = qHTS Assay for Inhibitors of BAZ2B; Bromodomain adjacent to zinc finger domain protein 2B (Homo sapiens), Q9UIF8; AlphaScreen BAZ2B-H3K14Ac peptide displacement; Potency, µM (titrated, usually from 114 µM), without a hit: at the highest dose activity change, negative = inhibition, actives largely listed as inhibitors; actives 4.4% (n = 360,000); AID 504333, 2011; also: % is scaled to controls: 0 for no effect and ±100 for the full control effect; nearly all actives have a fitted effect of over 60% in size
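Protein-peptide AlphaScreen: BAZ2B 50 nM, b-H3K14Ac 50 nM, 1x PBS pH 7.4 + 0.01% Tween-20. Preincubation 30 min RT; cpd 30 min RT (top 110 uM); beads 20 min RT, light-protected.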
HP1b binding inh = HTS for Inhibitors of HP1-beta Chromodomain Interactions with Methylated Histone Tails; Chromobox protein homolog 1 (Homo sapiens), P83916; AlphaScreen HP1-beta / biotin-H3K9me3 peptide binding; Potency, µM (highest dose often 114 µM), without a hit: at the highest dose activity change, negative = inhibition, usual class: inhibitors; actives 0.56% (n = 390,000); AID 540317, 2011; also: nearly all actives have a fitted effect of over 70% in size
Target sequence (P83916 whole entry, looked up): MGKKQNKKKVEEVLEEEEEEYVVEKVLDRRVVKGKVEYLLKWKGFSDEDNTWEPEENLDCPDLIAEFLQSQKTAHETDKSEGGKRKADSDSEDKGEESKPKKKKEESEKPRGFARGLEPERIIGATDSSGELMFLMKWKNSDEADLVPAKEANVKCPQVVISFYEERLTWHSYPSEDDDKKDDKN
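HP1-beta protein (50 nM final) preincubated 30 min at room temperature with biotinylated H3(1-18)K9me3 peptide (50 nM) in PBS pH 7.4, 0.01% Tween-20, then compound added for 30 min. AlphaScreen streptavidin donor/nickel chelate acceptor beads (10 ug/mL final), 30 min dark, luminescence read.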
G9a block = qHTS Assay for Inhibitors of Histone Lysine Methyltransferase G9a; actives 8.8% (n = 350,000); Potency, µM (titrated, usually from 102 µM), without a hit: top-dose activity, negative = inhibition, actives largely listed as inhibitors; G9a H3K9 monomethylation, AlphaScreen, 2 h; also: % is scaled to controls: 0 for no effect and ±100 for the full control effect; nearly all actives have a fitted effect of over 75% in size
Target sequence (Q96KQ7 913-1193 limits assumed): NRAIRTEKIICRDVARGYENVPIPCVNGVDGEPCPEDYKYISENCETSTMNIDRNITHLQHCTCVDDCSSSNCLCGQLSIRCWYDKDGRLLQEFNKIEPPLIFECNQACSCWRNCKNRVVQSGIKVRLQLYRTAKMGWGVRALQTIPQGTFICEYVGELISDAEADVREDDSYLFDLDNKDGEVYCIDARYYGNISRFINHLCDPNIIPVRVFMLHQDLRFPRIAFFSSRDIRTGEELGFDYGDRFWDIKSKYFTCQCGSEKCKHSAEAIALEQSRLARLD
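Readings reflect AlphaScreen signal from monomethyl-H3K9 antibody detection. HMT at 20 nM; substrate b-H3K9 500 nM; cofactor SAM 20 uM; 2 h RT reaction; compounds tested as titrations in qHTS with 15 min preincubation.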
JMJD2A Tudor inh = qHTS Assay for Inhibitors of JMJD2A-Tudor Domain | AID 504339, 2011 | AlphaScreen JMJD2A-Tudor / H3K4me3 peptide binding | Lysine-specific demethylase 4A (Homo sapiens), O75164 | Potency, µM (top dose mostly 114 µM), for the others: at the highest dose activity change, negative = inhibition, usual class: inhibitors | actives 4.4% (n = 390,000); also: % is scaled to controls: 0 for no effect and ±100 for the full control effect; nearly all actives have a fitted effect of over 50% in size
Sfp PPTase inh = qHTS Assay for Inhibitors of Bacillus subtilis Sfp phosphopantetheinyl transferase (PPTase). 4'-phosphopantetheinyl transferase ffp (Bacillus subtilis), Q9F4F7. Potency, µM, for inactives: largest response in the series, negative = inhibition, actives largely listed as inhibitors. actives 3.5% (n = 310,000). AID 1490, 2009. Biochemical Sfp PPTase activity, qHTS;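 also: the enzyme is Sfp with the accession as filed and its product quenches rhodamine fluorescence; 0% = enzyme reaction without inhibitor and -100% = no enzyme wells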
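With Hepes-Na pH 7.6 buffer containing 10 mM MgCl2, Sfp (15 nM) modified BHQ-2-YbbR (12.5 uM) using rhodamine-CoA (5 uM). Two reads 30 minutes apart at 525/598 nm yielded each well's rate.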
The depositor's hits bear a star; ? = inconclusive; / = no result given; ! = a repeat was not active; [ ] = another dose, or the depositor's remark. Compounds with a hit are over-represented: about 12% of the library has one in this group of screens. Calls follow the shape of the dose curve; as a rule, active = well fitted curve in the direction sought with a large enough effect; inconclusive = small, poorly fitted or top-dose-only effect, or another doubt; inactive = no such curve, though single readings can be large; an effect the other way counts as inactive or inconclusive. Potency is read from the fitted curve at half-maximal effect.

SMILES	BAZ2B block	HP1b binding inh	G9a block	JMJD2A Tudor inh	Sfp PPTase inh
COc1ccc(C2CC(c3ccc(C)o3)=NN2C(C)=O)cc1 (stereo unspecified)	-8%	-3%	?	-12%	-3%
COc1ccc(-c2cc(-c3ccc(OC)c(OC)c3)n[nH]2)c(O)c1	4%	8%	?	-29%	-2%
COC(=O)c1sccc1NC(=O)CNC(=O)c1ccccc1	-2%	32%	-4%	-5%	19%
CCN1C(=O)/C(=C2/SC(C)=C(C)N2CC)SC1=S	-2%	5%	0%	-19%	0%
CC1CCc2c(sc(NC(=O)COC(=O)C3CCCO3)c2C#N)C1 (stereo unspecified)	-13%	34%	26%	-10%	-7%
COCCCNC(=S)NNC(=O)c1csc(C)n1	79µM*	64%	23%	-32%	10%
CC(C)C(NC(=O)CN(c1ccc2c(c1)OCCO2)S(=O)(=O)c1ccccc1)C(C)C	/	18%	/	-15%	/
Cc1cccc(-c2nc(CNC(=O)c3ccco3)cs2)c1	-14%	37%	50µM*	-9%	-4%
Cc1ccc2[nH]c(C)c(CCN(Cc3cccnc3)C(=S)NC(C)(C)C)c2c1	-38%	-1%	-15%	-28%	-2%
CC(=NNC(=S)N1CC2CCC(CC2)C1)c1cccc(C)n1	/	?	/	22µM*	/
COc1ccc(S(=O)(=O)NCC(c2ccco2)N2CCc3ccccc3C2)cc1 (stereo unspecified)	-33%	20%	-51%	-26%	/
COC(=O)C1=C(Nc2ccccc2NC(=O)CCCC(=O)O)CSC1	-1%	22%	/	-8%	79µM*
COC(=O)C1=C(C(=O)OC)[C@@H]2N(C)c3ccc(OC)cc3[C@@]23C[C@@H](C(=O)OC)N(C(=O)CC(C)C)C3=N1	/	?	/	50µM*	-14%
COCCCN1C(=O)C(O)=C(C(C)=O)C1c1ccccn1 (stereo unspecified)	-34%	-3%	?	79µM*	8%
COC1CCC2(C)C(=CCC3C4CC(O)CC4(C)CCC32)C1 (stereo unspecified)	/	28%	/	-6%	/
Cc1nc(SC2C=CS(=O)(=O)C2)n[nH]1 (stereo unspecified)	?	8%	50µM*	56µM*	7%
COc1ccc(C(=O)Nc2nc3c(s2)Cc2cc(OC)ccc2-3)cc1	-15%	-4%	45µM*	-18%	79µM*
Cc1[nH][nH]c(=O)c1N=Nc1ccccc1C#N	?	/	45µM*	/	?
CCn1cc(C(=O)OCC(=O)Nc2c(C)cccc2C)c(=O)c2ccc(C)nc21	-8%	29%	45µM*	-11%	8%
Cc1cccc(NC(=O)CSCC(=O)Nc2ccccc2N2CCCC2)c1	35µM*	-5%	?	?	9%
Cc1cc(C)c(S(=O)(=O)Nc2ccc(-c3cn4ccccc4n3)cc2)c(C)c1	?	-10%	?	?	-10%
C=C1c2ccccc2NC(=O)N1c1ccc(C)cc1	5%	19%	8.9µM*	-20%	0%
O=C(O[C@H]1CN2CCC1CC2)N1CCc2ccccc2[C@@H]1c1ccccc1	/	/	-44%[12.7 µM]	/	3%
CCOC(=O)c1c(Oc2ccc(C(=O)OC)cc2)nnc(-c2ccccc2)c1-c1ccccc1	-16%	35%	-26%[59 µM]	-19%	/
CC(=O)c1cccc(NC(=O)CCS(=O)(=O)c2cccc3nsnc23)c1	-4%	-38%	10µM*	-27%[57.1 µM]	56µM*
SMILES	BAZ2B block	HP1b binding inh	G9a block	JMJD2A Tudor inh	Sfp PPTase inh
O=C(Nc1ccc(-c2cn3c(n2)SCC3)cc1)c1ccc2c(c1)OCO2	-13%	21%	4%	-2%	14%
O=C(Cc1ccccc1)Nc1cccc(S(=O)(=O)N2CCCCCC2)c1	2%	29%	-1%[12.7 µM]	-18%	/
O=c1cc(NCCc2ccccc2)c2ccccc2o1	2%	5%	3%	50µM*	-1%
CN(CC1CCOCC1)C(=O)CC1C(=O)NCCN1Cc1cccc(Oc2ccccc2)c1 (stereo unspecified)	-21%	38%	35µM*	-19%	2%
COc1ccc(OC)c(NS(=O)(=O)c2ccc(-c3coc(C)n3)cc2)c1	-21%[57.1 µM]	22%	12%	-19%	9%
O=C(O)c1ccccc1C(=O)NNc1ccc(F)cc1	-21%	-24%	?	40µM*	?
CCOC(=O)CCc1c(C)c(C#N)c2nc3ccccc3n2c1-n1cnc2ccccc21	7%	11%	24%	-15%	10%
O=C(CSc1nc(=O)n(CCN2CCOCC2)c2c1CCC2)Nc1ccccc1	-3%	8%	6%[59 µM]	-10%	/
Cc1cccc(NC(=O)CCSc2nc(C)cc(C)n2)c1	-1%	42%	9%[0.501 µM]	-7%	-10%
CN(C)c1ccc(-c2cc3ccccc3c(=O)o2)cc1	/	139%	/	16%	/
Cc1ccccc1C1CC(=O)Nc2ccc3ccccc3c21 (stereo unspecified)	0%	38%	-4%[59 µM]	0%	/
CC(C)(C)OC(=O)N1CCC(C(=O)Nc2cccc(C(=O)N3CCOCC3)c2)CC1	/	57%	/	1%	/
CCN(c1ccc(NC(=O)COC(=O)C2CCN(c3ccc(C(F)(F)F)cn3)CC2)cc1)C(C)C	/	?	/	10µM*	/
Cc1ccc(S(=O)(=O)N2CCCCC2)cc1NC(=O)COC(=O)C1CC2C=CC1C2 (stereo unspecified)	2%	2%	21%	-16%	23%
CCc1ccc2[nH]c(=O)c(CN(Cc3ccccc3)Cc3nnnn3C(C)(C)C)cc2c1	/	2%[57 µM]	/	-27%[57.1 µM]	/
COc1cc(/C=C2\SC(c3ccc(C)cc3)=NC2=O)cc(OC)c1O	35µM*	13µM*	?	56µM*	11µM*
Cc1ccc(-n2c(O)c(/C=N/c3ncn[nH]3)c3ccccc3c2=O)cc1	?	8%	15%[12.7 µM]	-21%	14%
CCCCn1c(=N)n(CC(O)c2ccccc2)c2ccccc21 (stereo unspecified)	-2%	5%	/	-11%	?
COc1cccc(NC(=O)CN(C)C(=O)c2cccc(S(=O)(=O)N3c4ccccc4CC3C)c2)c1 (stereo unspecified)	2%	10%	16µM*	-27%	/
COc1cc(NC(=O)C(CC(C)C)NS(=O)(=O)c2ccc3c(c2)CCCC(=O)N3)cc(OC)c1 (stereo unspecified)	-3%	16%	7%[59 µM]	-14%	/
